Test results as given in the supplement of paper PMC3545927.
This is one part of the list. The hit rate among all sequences tested is not known here.

B1: HC1318 (peptide)
chain: CAPLPPPKSPAGNASASA
B2: HC1421 (peptide)
chain: CAFGYGAKDVAGNASASA
B3: HC256 (peptide)
chain: CAAYQVRNSTAGNASASA
B4: HC1099 (peptide)
chain: CAEDLVNLLPAGNASASA
B5: HC2123 (peptide)
chain: CAEAVVCCSMAGNASASA
B6: FS-2942 (peptide)
chain: CARHQRTENIAGNASASA
B7: FS-2557 (peptide)
chain: CARHYRNVFHAGNASASA
B8: FS-2143 (peptide)
chain: CARHKRVGTLAGNASASA
B9: FS-2675 (peptide)
chain: CARHGRDLYRAGNASASA
B10: FS-2023 (peptide)
chain: CARHKRTIPMAGNASASA
B11: FS-2027 (peptide)
chain: CARHYRSNSPAGNASASA
B12: FS-3254 (peptide)
chain: CARHKRIPPEAGNASASA
B13: FS-1824 (peptide)
chain: CARHKRWHFIAGNASASA
B14: FS-1895 (peptide)
chain: CARHKRVHSGAGNASASA
B15: FS-1719 (peptide)
chain: CARHYRWALGAGNASASA
B16: HC33 (peptide)
chain: CAMEECEQHLAGNASASA
B17: HC2171 (peptide)
chain: CAEDVTSTWVAGNASASA
B18: HC2455 (peptide)
chain: CAEHEVPCHRAGNASASA
B19: HC1496 (peptide)
chain: CAVAIKSLTEAGNASASA
B20: FS-2777 (peptide)
chain: CARRKKSGRGAGNASASA
B21: FS-2368 (peptide)
chain: CARRARSAPAAGNASASA
B22: FS-2593 (peptide)
chain: CARRKKALEIAGNASASA
B23: FS-2514 (peptide)
chain: CARRKKSAPAAGNASASA
B24: FS-2513 (peptide)
chain: CARRARVTDAAGNASASA
B25: FS-2512 (peptide)
chain: CARRARGADAAGNASASA
B26: FS-3050 (peptide)
chain: CARRKKSLSEAGNASASA
B27: HC1059 (peptide)
chain: CAVTSPLTTSAGNASASA
B28: HC2232 (peptide)
chain: CAEVVTSTEVAGNASASA
B29: HC498 (peptide)
chain: CALPCSFTTLAGNASASA
B30: HC1978 (peptide)
chain: CAETTTPCSGAGNASASA
B31: HC318 (peptide)
chain: CAGHRMAWDMAGNASASA
B32: HC942 (peptide)
chain: CATGLTHIDAAGNASASA
B33: HC2333 (peptide)
chain: CAERPCHRPSAGNASASA
B34: HC1152 (peptide)
chain: CAWICEVLSDAGNASASA
B35: HC290 (peptide)
chain: CARRHIDLLVAGNASASA
B36: HC2187 (peptide)
chain: CAEVFTSTWVAGNASASA
B37: FS-520 (peptide)
chain: CAYIERSPRSAGNASASA
B38: FS-409 (peptide)
chain: CADKSRSPRSAGNASASA
B39: HC1239 (peptide)
chain: CAGSQLPCEPAGNASASA
B40: HC1634 (peptide)
chain: CANWAVRTKLAGNASASA
B41: FS-3147 (peptide)
chain: CARAPRSSSQAGNASASA
B42: FS-2134 (peptide)
chain: CAREKRGGETAGNASASA
B43: FS-2006 (peptide)
chain: CAREKKSNSPAGNASASA
B44: FS-1850 (peptide)
chain: CAREKRAAEQAGNASASA
B45: FS-2908 (peptide)
chain: CAREARVVSDAGNASASA
B46: HC1017 (peptide)
chain: CAQHLPYIEQAGNASASA
B47: FS-2008 (peptide)
chain: CAREKRSNSQAGNASASA
B48: FS-2207 (peptide)
chain: CAREKRAKIKAGNASASA
B49: FS-1889 (peptide)
chain: CAREKRSISDAGNASASA
B50: FS-1697 (peptide)
chain: CARERRGREQAGNASASA
B51: FS-2257 (peptide)
chain: CARFARMIEQAGNASASA
B52: FS-2915 (peptide)
chain: CAREKRRSADAGNASASA

Target: furin, P09958
Assay: furin cleavage Z-score vs untreated control; higher = more cleavage, active = 3.5 or more, inactive = 1 or less, 8 variable residues between constant flanks
Outline: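 Peptides 8 residues long, fused to a cDNA oligonucleotide, were fixed to magnetic beads by the N-terminus and exposed to purified furin. The 0.01 ml reactions contained 50 mM HEPES pH 7.5 with CaCl2 and NaCl at 1:10 enzyme:substrate and ran 7.5, 15 or 30 min. For the cleavage Z-score, log counts of sequenced released DNA were compared with furin-free reactions, lowess-adjusted and scaled by median absolute deviation.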

Sequence of furin, P09958 (P09958 whole entry): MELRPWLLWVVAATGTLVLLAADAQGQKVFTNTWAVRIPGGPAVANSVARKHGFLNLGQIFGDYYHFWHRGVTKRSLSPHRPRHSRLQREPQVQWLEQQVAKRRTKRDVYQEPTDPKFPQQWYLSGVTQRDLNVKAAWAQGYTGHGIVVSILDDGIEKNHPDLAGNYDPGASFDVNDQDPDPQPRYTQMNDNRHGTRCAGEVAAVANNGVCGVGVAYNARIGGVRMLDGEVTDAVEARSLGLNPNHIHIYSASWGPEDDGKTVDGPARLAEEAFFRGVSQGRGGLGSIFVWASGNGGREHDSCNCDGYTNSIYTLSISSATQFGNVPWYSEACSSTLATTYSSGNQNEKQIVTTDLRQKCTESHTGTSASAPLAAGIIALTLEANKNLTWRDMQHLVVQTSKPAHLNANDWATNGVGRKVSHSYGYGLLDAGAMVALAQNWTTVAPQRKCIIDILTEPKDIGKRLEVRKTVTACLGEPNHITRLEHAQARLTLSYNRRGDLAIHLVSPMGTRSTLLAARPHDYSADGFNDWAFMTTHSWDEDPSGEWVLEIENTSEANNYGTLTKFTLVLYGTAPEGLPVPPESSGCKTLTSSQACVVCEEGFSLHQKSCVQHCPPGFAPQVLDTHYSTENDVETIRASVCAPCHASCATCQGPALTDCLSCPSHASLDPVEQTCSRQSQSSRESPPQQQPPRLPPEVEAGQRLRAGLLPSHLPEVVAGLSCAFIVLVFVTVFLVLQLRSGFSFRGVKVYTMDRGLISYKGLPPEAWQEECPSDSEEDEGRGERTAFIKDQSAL

Row | Sequence | furin cleavage Z-score (7.5 min) | furin cleavage Z-score (15 min) | furin cleavage Z-score (30 min)
1 | B1 | -0.389 (inactive) | 0.488 (inactive) | -0.355 (inactive)
2 | B2 | 0.651 (inactive) | 1.8 | 1.24
3 | B3 | -0.996 (inactive) | -1.12 (inactive) | -0.888 (inactive)
4 | B4 | 0.711 (inactive) | 1.96 | 0.196 (inactive)
5 | B5 | -0.484 (inactive) | 0.759 (inactive) | 0.473 (inactive)
6 | B6 | -1.07 (inactive) | -2.42 (inactive) | -0.236 (inactive)
7 | B7 | 1.27 | 2.18 | 5.01 (active)
8 | B8 | 0.0898 (inactive) | 0.0513 (inactive) | 2.38
9 | B9 | 1.82 | 4.66 (active) | 6.11 (active)
10 | B10 | 6.33 (active) | 8.53 (active) | 8.43 (active)
11 | B11 | 1.06 | -1.02 (inactive) | -0.217 (inactive)
12 | B12 | 0.983 (inactive) | 0.356 (inactive) | 0.464 (inactive)
13 | B13 | 2.19 | 2.25 | 4.89 (active)
14 | B14 | -1.2 (inactive) | -0.376 (inactive) | -0.241 (inactive)
15 | B15 | -0.124 (inactive) | 3.28 | 3.44
16 | B16 | -0.264 (inactive) | 1.94 | 0.732 (inactive)
17 | B17 | 0.61 (inactive) | -0.472 (inactive) | 0.123 (inactive)
18 | B18 | 0.493 (inactive) | 1.57 | 2.02
19 | B19 | 0.199 (inactive) | 0.138 (inactive) | 0.903 (inactive)
20 | B20 | 0.0968 (inactive) | 0.171 (inactive) | 1.92
21 | B21 | 10.3 (active) | 10.4 (active) | 8.53 (active)
22 | B22 | 0.898 (inactive) | 1.66 | 1.58
23 | B23 | 4.51 (active) | 6.24 (active) | 5.54 (active)
24 | B24 | 0.594 (inactive) | 0.414 (inactive) | 0.64 (inactive)
25 | B25 | 2.72 | 3.57 (active) | 4.42 (active)
26 | B26 | 4.99 (active) | 7.01 (active) | 7.62 (active)

Row | Sequence | furin cleavage Z-score (7.5 min) | furin cleavage Z-score (15 min) | furin cleavage Z-score (30 min)
27 | B27 | -0.539 (inactive) | -0.0107 (inactive) | -0.218 (inactive)
28 | B28 | -0.0344 (inactive) | 0.123 (inactive) | -0.271 (inactive)
29 | B29 | 0.311 (inactive) | 0.0716 (inactive) | 0.261 (inactive)
30 | B30 | 0.473 (inactive) | 0.124 (inactive) | -0.446 (inactive)
31 | B31 | -0.464 (inactive) | -0.574 (inactive) | -0.169 (inactive)
32 | B32 | -0.972 (inactive) | -0.954 (inactive) | 0.105 (inactive)
33 | B33 | 1.21 | -1.94 (inactive) | 1.34
34 | B34 | 0.155 (inactive) | 0.346 (inactive) | 0.769 (inactive)
35 | B35 | 1.11 | 0.566 (inactive) | 1.2
36 | B36 | 0.575 (inactive) | -0.109 (inactive) | -0.829 (inactive)
37 | B37 | 1.05 | 2.95 | 3.61 (active)
38 | B38 | 6.8 (active) | 6.47 (active) | 6.46 (active)
39 | B39 | -0.324 (inactive) | -2.36 (inactive) | 0.573 (inactive)
40 | B40 | 1.9 | 0.613 (inactive) | -0.705 (inactive)
41 | B41 | 1.17 | 1.52 | 0.934 (inactive)
42 | B42 | -0.448 (inactive) | 0.845 (inactive) | 1.95
43 | B43 | -0.648 (inactive) | -0.595 (inactive) | -1.15 (inactive)
44 | B44 | 7.93 (active) | 9.37 (active) | 8.96 (active)
45 | B45 | -1.38 (inactive) | -0.98 (inactive) | -0.486 (inactive)
46 | B46 | -0.597 (inactive) | -0.486 (inactive) | -0.755 (inactive)
47 | B47 | 6.55 (active) | 8.6 (active) | 7.52 (active)
48 | B48 | -1.38 (inactive) | 0.0659 (inactive) | 0.59 (inactive)
49 | B49 | 9.34 (active) | 11.3 (active) | 8.9 (active)
50 | B50 | 0.641 (inactive) | 1.84 | 1.15
51 | B51 | 1.16 | 3.39 | 3.53 (active)
52 | B52 | 2.47 | 1.11 | 0.11 (inactive)
